Screens as filed in PubChem.
ALDH1A1 inh: blocks purified human ALDH1A1 activity; Purified ALDH1A1, NADH fluorescence, propionaldehyde substrate; Potency, µM (titrated, usually from 75.3 µM), actives largely listed as inhibitors; 220,000 tested, 7.3% active; active = well fitted inhibition curve with a large enough effect, not every such curve was filed as active; inconclusive = small, poorly fitted or top-dose-only effect, or another doubt; inactive = no such curve, though single readings can be large or run the other way
Target sequence (P00352 whole entry, looked up): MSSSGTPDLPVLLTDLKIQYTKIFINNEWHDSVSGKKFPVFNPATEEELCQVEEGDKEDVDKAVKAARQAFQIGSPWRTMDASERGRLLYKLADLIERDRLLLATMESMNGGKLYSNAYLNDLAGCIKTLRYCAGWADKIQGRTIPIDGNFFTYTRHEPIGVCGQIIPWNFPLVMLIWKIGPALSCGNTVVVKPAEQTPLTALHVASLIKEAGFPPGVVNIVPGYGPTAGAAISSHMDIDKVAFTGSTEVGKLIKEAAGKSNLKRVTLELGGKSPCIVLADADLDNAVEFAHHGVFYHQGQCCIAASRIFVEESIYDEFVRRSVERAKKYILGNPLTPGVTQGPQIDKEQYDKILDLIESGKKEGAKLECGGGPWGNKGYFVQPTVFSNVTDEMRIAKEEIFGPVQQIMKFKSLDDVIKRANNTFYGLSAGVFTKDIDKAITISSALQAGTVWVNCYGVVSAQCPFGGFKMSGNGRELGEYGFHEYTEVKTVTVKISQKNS
HttQ103 aggreg: inhibitors of mutant huntingtin aggregate formation in PC12 cells; Potency, µM (highest dose often 46.1 µM), hits mostly inhibitors; PC12 HttQ103-GFP aggregates, Acumen cytometry, 40 h; 220,000 tested, 1.1% active; also: nearly all actives have a fitted effect of over 60% in size
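Read-out: GFP aggregate count by laser scanning cytometer (488 nm excitation, 500-530 nm emission, 1–25 µm objects >6 SD above background). Cells: PC12, inducible HTTex1-Q103-GFP, 100 nM tebufenozide; compounds titrated.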
HPGD inh: inhibitors of human 15-hydroxyprostaglandin dehydrogenase (HPGD); purified HPGD, NADH fluorescence kinetic, PGE2 substrate; 150,000 tested, 4.3% active; Potency, µM, hits mostly inhibitors; P15428; active = well fitted inhibition curve with a large enough effect, not every such curve was filed as active; inconclusive = small, poorly fitted or top-dose-only effect, or another doubt; inactive = no such curve, though single readings can be large or run the other way
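20 nM HPGD preincubated 15 min at room temperature with compound in 50 mM Tris-HCl pH 8, 0.01% Tween 20. Started with 1 mM NAD+ and 30 uM prostaglandin E2; NADH fluorescence (360/450 nm) read 5 times over 30-s intervals, last minus first.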
IMPase inh: membrane-permeable compound that blocks inositol monophosphatase. inhibition (IP1 accumulation), % at 46.1 µM. P97697. CHO-M1 cells, IP1 accumulation, HTRF TR-FRET ratio. AID 901. 120,000 tested, under 10 active; active = well fitted curve in the direction sought with a large enough effect in the signal ratio, not every such curve was filed as active; inconclusive = small, poorly fitted or top-dose-only effect, or a change in a side signal; inactive = no such curve, though single readings can be large or run the other way; the % refers to the signal ratio;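 also: cells stimulated with carbachol in lithium chloride buffer; higher means more IMPase inhibition seen as more IP1 and lower FRET ratio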
Target sequence (P97697 whole entry, looked up): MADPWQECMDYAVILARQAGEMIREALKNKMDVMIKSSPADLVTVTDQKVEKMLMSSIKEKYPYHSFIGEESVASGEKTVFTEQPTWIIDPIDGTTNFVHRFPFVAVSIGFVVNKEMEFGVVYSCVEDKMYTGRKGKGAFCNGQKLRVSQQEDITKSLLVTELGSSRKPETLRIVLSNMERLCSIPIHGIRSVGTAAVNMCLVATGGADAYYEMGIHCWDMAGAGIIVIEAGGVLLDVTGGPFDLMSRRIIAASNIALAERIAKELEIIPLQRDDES
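Elevated IP1 in lysates lowers TR-FRET signal (665/620 ratio and 620 channel reported). Cells were CHO-M1, given carbachol (50 uM as added) plus 50mM LiCl, pH 7.4, 30 min, 37C; compounds titrated up to 46 uM; AC50 by Hill equation.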
IMPase Li inh: membrane-permeable IMPase blocker, potentiated with lithium; CHO-M1 cells, IP1 TR-FRET (IP-One), carbachol + lithium; Potency, µM (doses to about 59.4 µM), actives largely listed as inhibitors; 210,000 tested, 0.35% active; AID 1457;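 also: IP1 builds up when IMPase is blocked and the TR-FRET signal falls; nearly all actives have a fitted effect of over 50% in size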
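Concentration–response in CHO-M1 cells, lithium-potentiated; 30 min at 37C. IP1 detected by competitive TR-FRET after 10 min lysis at RT. Hill-fitted AC50.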
HTT ATP protect: Huntington cell model cytoprotection by ATP luminescence | 230,000 tested, 0.14% active | Potency, µM (doses to about 56.4 µM), actives largely listed as activators | PC12 HTT-Q103 induced, cytoprotection, ATP luminescence, 40 h; also: nearly all actives have a fitted effect of over 45% in size
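Compounds added alongside 100 nM tebufenozide, which induces toxic Q103 huntingtin exon 1-GFP in stable PC12 cells; surviving cells quantified by luminescent ATP measurement. Medium: phenol red-free DMEM, 5% equine and 5% calf serum.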
Hits are given with their value; 0 = inactive; ? = inconclusive; - = no result given; ! = not active in a repeat; [ ] = remark or other dose. Most compounds without a hit are left out; they make up all but 9.4% or so of the library. Unless noted, calls follow the shape of the dose curve; as a rule, active = well fitted curve in the direction sought with a large enough effect; inconclusive = small, poorly fitted or top-dose-only effect, or another doubt; inactive = no such curve, though single readings can be large; an effect the other way counts as inactive or inconclusive.

SMILES	ALDH1A1 inh	HttQ103 aggreg	HPGD inh	IMPase inh	IMPase Li inh	HTT ATP protect
CCCOc1cccc(C(=O)Nc2ccc(-c3nc4ccccc4o3)cc2)c1	-	-	-	0	-	-
COc1ccc(-c2ccc(=O)n(Cc3cccc([N+](=O)[O-])c3)n2)cc1	0	0	-	-	0	0
CC(C)Cn1c(CN(C)Cc2ccccc2)nc2c1c(=O)n(C)c(=O)n2C	0	?	0	0	0	0[10 µM]
O=C(O)/C=C/C(=O)Nc1nccs1	0	0[9.22 µM]	-	-	-	0[10 µM]
CCOc1ccc2c(c1)c1nnc(SCC(=O)N3CCC(C)CC3)nc1n2C	?	0	3.5µM	0	0	0
Cc1ccc(CNC(=O)CCC2CCCN(C(=O)c3ccc4c(c3)OCO4)C2)o1 (stereo not drawn)	15.8µM	?	-	-	0	0
COc1ccc(/C(O)=C2/C(=O)C(=O)N(Cc3cccnc3)C2c2ccccn2)cc1 (stereo not drawn)	0	0	0	0	0	0[10 µM]
CC1(C)CC(=O)C2=C(C1)OC(N)=C(C#N)C2C1C=CCCC1 (stereo not drawn)	4µM	0	0	0	0	0
COCCn1c(=O)c(-c2ccccc2)nc2cnc(Oc3ccc(OC)cc3)nc21	?	-	-	-	0	0
Cn1cnc([N+](=O)[O-])c1Sc1nc2ccccc2[nH]1	20µM	0[9.22 µM]	-	-	-	0[10 µM]
CCn1c(=N)c(C(=O)NCC2CCCO2)cc2c(=O)n3cc(C)ccc3nc21 (stereo not drawn)	-	-	-	0	-	-
COc1ccccc1C(=O)/C=C/c1ccc(N2CCCCC2)c([N+](=O)[O-])c1	6.31µM	?	0	0	0	0[10 µM]
FC(F)(F)c1cnc(NNC(=S)Nc2ccccc2Cl)c(Cl)c1	1.5µM	22.4µM	-	0	-	0[10 µM]
CCOC(=O)C1CCN(Cc2nc3ccc([N+](=O)[O-])cc3c(=O)n2-c2ccc(OC)cc2OC)CC1	20µM	0	-	-	0	0
O=c1cc(-c2ccccc2)oc2cc(O[C@@H]3O[C@H](CO)[C@@H](O)[C@H](O)[C@H]3O)c(O)c(O)c12	?	-	11µM	?	0	0[1.9 µM]
CCOC(=O)C1=C(C)N(c2ccccc2)C(=O)/C1=C\c1ccco1	11.2µM	0	0	-	0	0[10 µM]
Cn1c(N)c(C(=O)Nc2ccc3ccccc3c2)sc1=S	13µM	0	8.9µM	0	0	0
COC(=O)NC(CC(C)=O)c1cccc(F)c1 (stereo not drawn)	0[13.5 µM]	-	-	-	-	0[10 µM]
Cc1cccc(Oc2nc3c(c(=O)n(C)c(=O)n3C)n2Cc2ccccc2)c1C	-	-	-	0	-	-
COc1ccc(OC)c(N2C(N)=NC(N)=NC23CCCC3)c1	22µM	0	-	0	-	0
COc1ccccc1NC(=O)COn1nnc2ccc(S(=O)(=O)N3CCOCC3)cc21	0	0	-	-	0	0
OCCN1CC(O)C(O)C(O)C1CO (stereo not drawn)	0	0	0	-	0	?
CNc1ncnc2ccc(-c3cccc(OC)c3)cc12	?	-	-	-	0	0
O=C(NCc1ccc(Cl)cc1)C(=O)Nc1cccc(Br)c1	-	-	-	0	-	-
O=C1CC(N2CCN(c3cccc(C(F)(F)F)c3)CC2)C(=O)N1c1ccccc1 (stereo not drawn)	0	0	0	0	0	0
SMILES	ALDH1A1 inh	HttQ103 aggreg	HPGD inh	IMPase inh	IMPase Li inh	HTT ATP protect
O=C(COc1ccccc1)Nc1sc2c(c1C(=O)NCc1cccnc1)CCCC2	20µM	0	0	0[1.84 µM]	0	0[10 µM]
CCOC(=O)c1sc(S(C)=O)c2c1CCc1conc1-2 (stereo not drawn)	4.5µM	0[9.22 µM]	-	-	-	0[10 µM]
C=CCc1ccc(OCCCN2CCCC(C)C2)c(OC)c1 (stereo not drawn)	16µM	0	0	0	0	0
CCCCn1c(CN2CCN(C(=O)c3ccco3)CC2)nc2c1c(=O)n(C)c(=O)n2C	22.4µM	0	0	0	0	0
CC1(C)CC[C@]2(C(=O)O)CC[C@]3(C)C(=CCC4[C@@]5(C)CC[C@H](O)C(C)(C)C5[C@H](O)C[C@]43C)C2C1 (stereo partly drawn)	0	-	0	0	0	0[1.9 µM]
CNCCNS(=O)(=O)c1cccc2cnccc12	0	-	0	0	0	0
OCCCc1nc2n(n1)C(c1cccs1)C=C(c1ccc(Br)cc1)N2 (stereo not drawn)	?	11.2µM	?	0	0	0[10 µM]
N#Cc1sc2nc(-c3ccccc3)cc(C(F)(F)F)c2c1N	0	0	-	-	0	0
Cc1ccc(C(C)n2cc(C(=O)NCc3cccnc3)nn2)cc1 (stereo not drawn)	11µM	0[9.22 µM]	0	0	0	0
O=C(c1cnn(C(=O)c2cccc(S(=O)(=O)N3CCOCC3)c2)c1)c1ccccc1O	3.5µM	0	-	-	0	0
O=C(C[n+]1cc(Br)cc(Br)c1)c1cccc([N+](=O)[O-])c1	4µM	0	-	-	0	0[10 µM]
CCCC12CN3CC(C)(CN(C1)C3c1ccc(OC)cc1)C2=O (stereo not drawn)	?	0	0	0	0	0
Cc1c(C(=O)N2CCN(C)CC2)oc2c1C(=O)CC(C)(C)C2	22.4µM	0	0	0	0	0[0.074 µM]
COc1ccc2c(c1)O[C@@H](c1cccc(C(F)(F)F)c1)[C@H](OC(=O)NCCOc1ccccc1)C2=O	0	-	0	-	0	-
COc1cccc2c1[C@@H]1CN(CCCCn3c(=O)[nH]c4c(sc5ncc(-c6ccccc6)nc54)c3=O)C[C@H]1CO2	-	-	-	0	-	0[1.9 µM]
CSc1ccccc1-c1n[nH]c(=S)o1	22µM	0	-	-	10µM	0[10 µM]
CCOC(=O)c1oc2ccc(S(=O)(=O)n3nc(-c4ccccc4)cc3N)cc2c1C	0	10µM	0	0	0	0
Cc1[nH]c2ccccc2c1C(=O)COC(=O)C1CC(=O)N(Cc2ccco2)C1 (stereo not drawn)	?	0	0	0	0	0
CC(=O)c1ccc(NC(=O)/C=C/c2ccc(C)o2)cc1	-	-	-	0	-	-
COc1ccc(S(=O)(=O)n2nc(OC(=O)C3CCCCC3)cc2N)cc1	2µM	?	0	0	0	0
O=C1CC(N2CCN(c3ccc(Cl)c(Cl)c3)CC2)C(=O)N1 (stereo not drawn)	?	25.1µM	0	0	0	0
N.N.N.N.N.N.N.N.N.N.N.N.N.N.O.O.[Ru].[Ru].[Ru]	-	-	-	0	-	0[1.9 µM]
O=C(O)c1cccc(NC(=O)C2CC(=O)N(Cc3ccccc3)C2)c1 (stereo not drawn)	0	0	0	0	0	0
O=C(NCc1ccco1)c1ccc(S(=O)(=O)N2CCOCC2)cc1	16µM	0	16µM	0	0	0
Cc1ccc(Nc2c([N+](=O)[O-])cc(C(=O)N3CC(=O)Nc4ccccc43)cc2[N+](=O)[O-])c(C)c1	0	0	16µM	0	0	0
SMILES	ALDH1A1 inh	HttQ103 aggreg	HPGD inh	IMPase inh	IMPase Li inh	HTT ATP protect
CCNC1=C(Cl)C(=O)c2ccccc2C1=O	?	13µM	0	0	0	0
Cc1ccc(-c2nn(C)c(=O)c3ccccc23)cc1CO	0	0	32µM	0	0	0[10 µM]
Cc1cc2ccccc2n1CCNC(=O)c1ccc(Br)cc1	-	-	-	0	-	-
CCS(=O)(=O)Nc1ccc(NC(C)=O)cc1	0	0	25µM	0	0	0
Cc1nc(SCC(=O)Nc2cccnc2Cl)nc(C)c1C	0	0	-	-	0	0
CCOc1ccc(NC(=S)Nc2ccc(OCC)cc2)cc1	0	0	-	-	0	?
CC1CCC2C(=O)N3CCCC3C(=O)N2C1c1ccc(Br)cc1 (stereo not drawn)	0[13.5 µM]	-	-	-	-	?
